Only some compounds are listed: those with a hit (about 4.1% of all), similar ones and a draw of the others.
rCAG RNA binder: binders of r(CAG) RNA repeats, primary screen, biochemical, fluorescence; actives 1.3% (n = 370,000); r(CAG) RNA repeat, TO-PRO-1 dye displacement fluorescence; AID 651821, 2012; inhibition, % at 3 µM;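 active means inhibition above the plate cutoff, the mean of all test compounds on that plate plus 3 SD, cut at about 35% in these data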;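 further: 0% = DMSO alone and 100% = 100 µM mitoxantrone as full dye displacement; higher means more dye released from RNA so lower well fluorescence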
MBD2 DNA inh: inhibitors of MBD2 binding to methylated DNA, primary screen, biochemical, TR-FRET, DNA-binding domain, human; Methyl-CpG-binding domain protein 2 (Homo sapiens), Q9UBB5; MBD2 binding to methylated oligonucleotide; inhibition, % at 4.4 µM; actives 0.31% (n = 370,000); in the data active means inhibition above about 13%
ABHD5-PLIN5 inh: ABHD5-PLIN5 interaction inhibitors, primary screen, cell lysate, split luciferase complementation, luminescence | inhibition, % at 4 µM | Split G. princeps luciferase complementation, 4 h | actives 0.78% (n = 360,000) | Perilipin-5 (Homo sapiens) + 1-acylglycerol-3-phosphate O-acyltransferase ABHD5 (Homo …;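 active means inhibition above the mean inhibition across every tested compound plus 3 SD, cut at about 22% in these data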;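 further: 0% = DMSO only wells and the 100% control is not disclosed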
UHRF1 binding: UHRF1 methylated DNA binding inhibitors, primary screen, counter-screen for MBD2 inhibitor project, biochemical, TR-FRET, human UHRF1, single concentration | actives 0.75% (n = 370,000) | AID 687016, 2013 | inhibition, % at 4.4 µM | E3 ubiquitin-protein ligase UHRF1 (Homo sapiens), Q96T88 | UHRF1 binding to methylated oligo; in the data active means inhibition above about 21%;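 further: UHRF1 SRA domain binding a hemimethylated CpG hairpin DNA probe; 0% = median of test compound wells and 100% = reference inhibitor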
Target sequence (Q96T88 whole entry, looked up, the tested form may be a part): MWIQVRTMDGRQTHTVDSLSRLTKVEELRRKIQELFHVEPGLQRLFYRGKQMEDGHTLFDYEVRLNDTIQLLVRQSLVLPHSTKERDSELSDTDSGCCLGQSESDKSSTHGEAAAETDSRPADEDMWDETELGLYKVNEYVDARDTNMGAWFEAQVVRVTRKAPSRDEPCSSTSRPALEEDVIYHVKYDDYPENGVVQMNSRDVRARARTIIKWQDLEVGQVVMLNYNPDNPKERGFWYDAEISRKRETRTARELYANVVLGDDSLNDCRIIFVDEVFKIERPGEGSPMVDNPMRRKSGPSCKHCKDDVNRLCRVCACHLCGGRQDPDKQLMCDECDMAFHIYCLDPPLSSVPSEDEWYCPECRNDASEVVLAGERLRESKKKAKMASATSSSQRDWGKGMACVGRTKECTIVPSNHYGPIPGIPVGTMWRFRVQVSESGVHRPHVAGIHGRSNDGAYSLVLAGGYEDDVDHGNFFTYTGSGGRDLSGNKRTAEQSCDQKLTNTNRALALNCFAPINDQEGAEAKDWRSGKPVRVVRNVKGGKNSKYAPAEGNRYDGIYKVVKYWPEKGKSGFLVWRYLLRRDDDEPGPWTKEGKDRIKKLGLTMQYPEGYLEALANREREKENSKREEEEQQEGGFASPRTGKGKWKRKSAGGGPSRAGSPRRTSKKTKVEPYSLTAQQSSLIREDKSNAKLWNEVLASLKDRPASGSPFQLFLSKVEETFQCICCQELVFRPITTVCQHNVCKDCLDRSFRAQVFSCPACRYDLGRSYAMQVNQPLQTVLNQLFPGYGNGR
LEDGF integ inh: blockers of LEDGF/p75-dependent integrase strand transfer – biochemical, TR-FRET, high throughput, primary screen; actives 0.64% (n = 370,000); AID 743269, 2014; TR-FRET IN-LEDGF/p75 DNA integration, Eu/Cy5; inhibition, % at 3.7 µM; HIV-1 integrase (with human LEDGF/p75);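 active means inhibition above the screen-wide mean plus 3 SD, cut at about 13% in these data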;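 further: signal is the Cy5 over europium emission ratio at 671 and 618 nm; 0% = plate median of compound wells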
PRMT1 inh: PRMT1 methyltransferase inhibitors, primary screen, biochemical, fluorescence polarization; Protein arginine N-methyltransferase 1 (Homo sapiens), Q99873; inhibition, % at 2.79 µM; recombinant PRMT1, activity-based probe fluorescence polarization; actives 1.3% (n = 370,000);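 active means inhibition above about 21% made by adding two undisclosed values, limit read from the data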
rCAG bind conf: small molecules binding CAG repeat RNA – biochemical, fluorescence, confirmation; shares compounds with rCAG RNA binder; r(CAG) RNA repeat, TO-PRO-1 dye displacement fluorescence; inhibition, % at 3 µM; actives 70% (n = 4,300); AID 652065, 2013;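 active means inhibition above a per-plate cutoff, the mean inhibition of sample wells plus 3 SD, cut at about 35% in these data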;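 further: loss of TO-PRO-1 fluorescence as compound displaces dye from 1x1 AA loop RNA; 0% = DMSO only wells and 100% = 100 µM mitoxantrone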
DNA CAG counter: displacement of TO-PRO-1 from CAG DNA duplex, counter-screen for rCAG RNA repeat binder project, biochemical, fluorescence, TO-PRO-1 dye, d(CAG) DNA oligo. d(CAG) DNA oligo TO-PRO-1 dye displacement. inhibition, % at 3 µM. AID 652068, 2013. actives 94% (n = 4,300). shares compounds with rCAG RNA binder;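 active means inhibition above its plate's cutoff, the mean test-well inhibition plus 3 SD, cut at about 4.8% in these data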;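 further: 0% = DNA dye mix with DMSO and 100% = 100 µM mitoxantrone; hits displace the dye from DNA and so lower well fluorescence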
Numbers without * were called inactive.

How did CN(CCCOC(=O)c1cc2ccccc2o1)C1CN(Cc2cn(Cc3ccccc3Cl)nn2)S(=O)(=O)C1 (configuration not stated) do in these assays?
rCAG RNA binder: 1; MBD2 DNA inh: 1; UHRF1 binding: 6; LEDGF integ inh: 3; PRMT1 inh: -4

How did Cc1cc(F)ccc1S(=O)(=O)Nc1nc2ccccc2nc1Cl do in these assays?
rCAG RNA binder: 4; MBD2 DNA inh: -4; ABHD5-PLIN5 inh: -4; UHRF1 binding: -3; LEDGF integ inh: -2; PRMT1 inh: 0

Results for Cc1cc(NC(=O)Cc2ccsc2)ccc1Br ?
rCAG RNA binder: -2; MBD2 DNA inh: -3; ABHD5-PLIN5 inh: -6; UHRF1 binding: -1; LEDGF integ inh: -3; PRMT1 inh: -4

How did COc1cc([N+](=O)[O-])cc(/C=N/NC(=O)C(C)Nc2ccccc2C)c1O (configuration not stated) do in these assays?
rCAG RNA binder: 36*; MBD2 DNA inh: -17; ABHD5-PLIN5 inh: 7; UHRF1 binding: -10; LEDGF integ inh: 2; PRMT1 inh: -4; rCAG bind conf: 29; DNA CAG counter: 10*

What do the screens show for `COC(=O)C1CN(Cc2ccc(F)cc2)CCS(=O)(=O)N1Cc1cn(Cc2ccccc2)nn1` (configuration not stated)?
rCAG RNA binder: 0; MBD2 DNA inh: -1; UHRF1 binding: 8; LEDGF integ inh: 4; PRMT1 inh: -1

Results for COc1cccc(C=NNc2nnc(NN=Cc3cccc(OC)c3OC)c3ccccc23)c1OC ?
rCAG RNA binder: 5; MBD2 DNA inh: 2; ABHD5-PLIN5 inh: 0; UHRF1 binding: -2; LEDGF integ inh: 1; PRMT1 inh: -2

How did O=C(Nc1nc2cc3c(cc2s1)OCCO3)c1ccncc1 do in these assays?
rCAG RNA binder: 6; MBD2 DNA inh: -1; ABHD5-PLIN5 inh: -3; UHRF1 binding: 1; LEDGF integ inh: 1; PRMT1 inh: -2

What do the screens show for `COc1ccc(-n2c(SCC(=O)N/N=C/c3ccccc3OCC(=O)O)nc3ccccc3c2=O)cc1`?
rCAG RNA binder: 43*; MBD2 DNA inh: 7; ABHD5-PLIN5 inh: -6; UHRF1 binding: 8; LEDGF integ inh: 3; PRMT1 inh: 12; rCAG bind conf: 47*; DNA CAG counter: 13*

How did CCc1ccc(Nc2ncc3c(n2)CC(C)CC3=O)cc1 (configuration not stated) do in these assays?
rCAG RNA binder: -5; MBD2 DNA inh: 1; ABHD5-PLIN5 inh: 6; UHRF1 binding: 2; LEDGF integ inh: -4; PRMT1 inh: 2

Results for CC(C)N(CCNS(=O)(=O)c1ccc(Cl)cc1)C(C)C ?
rCAG RNA binder: -1; MBD2 DNA inh: 3; ABHD5-PLIN5 inh: 5; UHRF1 binding: -2; LEDGF integ inh: 0; PRMT1 inh: 1

How did O=C(OCc1ccccc1)[C@H](Cc1ccccc1)NC(=O)[C@@H]1CC=C[C@@H]2CCN(Cc3ccc(Cl)cc3)C(=O)[C@@H]21 do in these assays?
MBD2 DNA inh: -7; UHRF1 binding: -3; LEDGF integ inh: 2; PRMT1 inh: 1

Results for O=C(O)c1ccc(Cl)c(S(=O)(=O)N(Cc2ccccc2)c2ccccc2Cl)c1 ?
rCAG RNA binder: 73*; MBD2 DNA inh: 4; ABHD5-PLIN5 inh: -1; UHRF1 binding: 0; LEDGF integ inh: 0; PRMT1 inh: -1; rCAG bind conf: 68*; DNA CAG counter: 22*

Results for CC1=Nc2nc(N3CCCCC3)c(C#N)c3c4c(nc(c23)N1)N(c1ccc(C(C)C)cc1)C(=O)C4 ?
rCAG RNA binder: 62*; MBD2 DNA inh: 2; ABHD5-PLIN5 inh: -4; UHRF1 binding: 14; LEDGF integ inh: -1; PRMT1 inh: 7; rCAG bind conf: 38*; DNA CAG counter: 22*

How did Cc1cc(NS(=O)(=O)c2ccc(Nc3nc(-c4ccc(O)cc4)cs3)cc2)no1 do in these assays?
rCAG RNA binder: 52*; MBD2 DNA inh: 0; ABHD5-PLIN5 inh: -5; UHRF1 binding: -3; LEDGF integ inh: 1; PRMT1 inh: 2; rCAG bind conf: 33; DNA CAG counter: 9.7*

What do the screens show for `Cc1c(CCC(=O)N[C@@H](C)C(=O)O)c(=O)oc2cc3occ(-c4ccccc4)c3cc12`?
rCAG RNA binder: 36*; MBD2 DNA inh: 3; ABHD5-PLIN5 inh: 5; UHRF1 binding: -3; LEDGF integ inh: 1; PRMT1 inh: -2; rCAG bind conf: 45*; DNA CAG counter: 9.8*

How did O=S1(=O)c2ccc(N3CCSCC3)cc2Oc2ccccc2CN1Cc1cn(Cc2ccc(F)cc2)nn1 do in these assays?
rCAG RNA binder: 7; MBD2 DNA inh: -4; UHRF1 binding: 2; LEDGF integ inh: 1; PRMT1 inh: -3

Results for O=C1/C(=C/c2cccc(F)c2)CSc2sccc21 ?
rCAG RNA binder: -1; MBD2 DNA inh: 4; ABHD5-PLIN5 inh: -10; UHRF1 binding: 0; LEDGF integ inh: 1; PRMT1 inh: -2

How did O=C(CSc1nc2ccccc2s1)NNC(=S)Nc1ccc(Br)cc1 do in these assays?
rCAG RNA binder: 53*; MBD2 DNA inh: -8; ABHD5-PLIN5 inh: -19; UHRF1 binding: -13; LEDGF integ inh: 1; PRMT1 inh: 5; rCAG bind conf: 61*; DNA CAG counter: 22*

Results for Cc1ncc(CO)c2c1Oc1nc(-c3ccccc3)nc(SCC(=O)Nc3cccc(O)c3)c1C2 ?
rCAG RNA binder: 58*; MBD2 DNA inh: 0; ABHD5-PLIN5 inh: -8; UHRF1 binding: -2; LEDGF integ inh: 8; PRMT1 inh: 3; rCAG bind conf: 30; DNA CAG counter: 17*

What do the screens show for `COc1cc(C2C(C#N)=C(N)N(c3ccc(F)cc3)C3=C2S(=O)(=O)CC3)ccc1O` (configuration not stated)?
rCAG RNA binder: 38*; MBD2 DNA inh: -5; ABHD5-PLIN5 inh: 1; UHRF1 binding: 3; LEDGF integ inh: 7; PRMT1 inh: 25*; rCAG bind conf: 15; DNA CAG counter: 9.0*
